We go through 20 compounds from PubChem BioAssay.

Structures are written as SMILES. Unmarked numbers belong to inactive results. For some of these results: Entries with a potency or affinity are not part of this list. The source made the active and inactive calls. Unless noted, the rule behind the calls is not given here.

A short description of experiment [1]: antimalarial activity against Dd2 strain (AID 2302;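 active = growth inhibition above 50% at the single 2 µM test dose, taken to imply half-maximal potency below 2 µM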;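 note: 0% = DMSO untreated growth and 100% = chloroquine plus artemisinin killed control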). The note with it: P. falciparum Dd2 in RBCs, LDH growth readout, 72 h; at 2 µM; stronger effect = higher value.
A short description of experiment [2]: HepG2 cytotoxicity, primary screen, cytotoxicity control for P. falciparum antimalarial project, cell-based, ATP luminescence (AID 2303;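 active = inhibition above 50%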;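 note: 0% = DMSO wells and 100% = digitonin-killed cells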). To be noted: HepG2 viability, 24-48 h, at 10 µM, stronger effect = higher value.
Experiment [3] has as its target L-lactate dehydrogenase (Plasmodium falciparum (isolate CDC / Honduras)) (UniProt Q27743). Kind of experiment: PfLDH activity inhibition – cell lysate, 3D7 strain, counter-screen for P. falciparum growth inhibition project (AID 2304).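 Note: 0% = vehicle and 100% = reference inhibitor.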 The note with it: P. falciparum 3D7 crude extract, LDH APAD/NBT absorbance; at 2 µM; stronger effect = higher value.
Experiment [4] is described as follows: inhibition of 3D7 malaria parasite growth – strain 3D7 (AID 2306).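 Note: 0% = DMSO wells and 100% = chloroquine plus artemisinin control wells.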 To be noted: P. falciparum 3D7 erythrocytic growth, LDH absorbance, 72 h; at 2 µM; stronger effect = higher value.
Experiment [5] concerns the target Calcium-dependent protein kinase 1 (Plasmodium falciparum (isolate 3D7)) (UniProt P62344). In words: PfCDPK1 kinase inhibitors, biochemical, TCAMS library (AID 1159585; cut-off not given, nearly all actives have IC50 up to about 0.98 µM;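 note: inhibitors leave more ATP so luminescence rises with inhibition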). The note with it: recombinant PfCDPK1, Kinase-Glo ATP depletion luminescence. (Kinase-Glo measures the ATP left after a reaction by luminescence.)
For experiment [6], the target named is Plasmodium falciparum protein kinase 6 (PK6, PF3D7_1337100) (UniProt Q8IDW1). In words: PfPK6 kinase inhibitors, biochemical, TCAMS library (AID 1159586). The note with it: recombinant PfPK6, Kinase-Glo ATP depletion luminescence.
Experiment [7] deals with Protein kinase 7 (PK7), Plasmodium falciparum 3D7 (PF3D7_0213400) (UniProt Q7YTF7). Kind of experiment: inhibition of Plasmodium PK7 catalytic activity – biochemical, TCAMS antimalarial set, Kinase-Glo luminescence (AID 1159587). To be noted: recombinant PfPK7, Kinase-Glo ATP depletion luminescence.
The target of experiment [8] is Calcium-dependent protein kinase 4 (Plasmodium falciparum (isolate 3D7)) (UniProt Q8IBS5). Kind of experiment: PfCDPK4 kinase inhibitors, biochemical, TCAMS library (AID 1159588; cut-off not given, nearly all actives have IC50 up to about 0.91 µM). To be noted: recombinant PfCDPK4, Kinase-Glo ATP depletion luminescence.
Calcium-dependent protein kinase 4 (Plasmodium falciparum (isolate 3D7)), sequence (Q8IBS5 whole entry, looked up): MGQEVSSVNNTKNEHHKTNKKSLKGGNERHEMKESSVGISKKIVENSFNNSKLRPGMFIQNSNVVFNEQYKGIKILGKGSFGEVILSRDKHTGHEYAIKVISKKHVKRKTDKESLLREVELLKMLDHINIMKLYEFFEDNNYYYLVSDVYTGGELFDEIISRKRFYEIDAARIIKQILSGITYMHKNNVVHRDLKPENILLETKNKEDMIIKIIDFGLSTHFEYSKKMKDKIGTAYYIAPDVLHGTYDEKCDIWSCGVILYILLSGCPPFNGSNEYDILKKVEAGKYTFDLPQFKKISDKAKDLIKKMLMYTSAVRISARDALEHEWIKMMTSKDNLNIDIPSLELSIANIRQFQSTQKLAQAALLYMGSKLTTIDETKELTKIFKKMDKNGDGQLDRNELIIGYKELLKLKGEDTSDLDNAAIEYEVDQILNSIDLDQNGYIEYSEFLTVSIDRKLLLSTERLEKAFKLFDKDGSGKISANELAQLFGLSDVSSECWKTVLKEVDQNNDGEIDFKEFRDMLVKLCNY

Calcium-dependent protein kinase 1 (Plasmodium falciparum (isolate 3D7)), sequence (P62344 whole entry, looked up): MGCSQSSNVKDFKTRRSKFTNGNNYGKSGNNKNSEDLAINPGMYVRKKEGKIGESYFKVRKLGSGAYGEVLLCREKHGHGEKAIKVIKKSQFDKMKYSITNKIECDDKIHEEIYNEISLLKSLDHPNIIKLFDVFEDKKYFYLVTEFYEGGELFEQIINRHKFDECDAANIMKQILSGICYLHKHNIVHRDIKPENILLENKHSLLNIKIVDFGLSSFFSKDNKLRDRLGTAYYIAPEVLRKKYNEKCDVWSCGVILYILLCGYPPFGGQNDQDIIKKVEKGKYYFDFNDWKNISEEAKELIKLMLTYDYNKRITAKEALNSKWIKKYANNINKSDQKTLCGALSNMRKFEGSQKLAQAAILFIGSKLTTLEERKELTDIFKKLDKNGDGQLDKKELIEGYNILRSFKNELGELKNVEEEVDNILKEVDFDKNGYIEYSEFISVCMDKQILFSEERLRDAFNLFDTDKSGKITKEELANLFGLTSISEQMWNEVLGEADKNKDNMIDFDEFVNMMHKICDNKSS
Plasmodium falciparum protein kinase 6 (PK6, PF3D7_1337100), sequence (Q8IDW1 1-305): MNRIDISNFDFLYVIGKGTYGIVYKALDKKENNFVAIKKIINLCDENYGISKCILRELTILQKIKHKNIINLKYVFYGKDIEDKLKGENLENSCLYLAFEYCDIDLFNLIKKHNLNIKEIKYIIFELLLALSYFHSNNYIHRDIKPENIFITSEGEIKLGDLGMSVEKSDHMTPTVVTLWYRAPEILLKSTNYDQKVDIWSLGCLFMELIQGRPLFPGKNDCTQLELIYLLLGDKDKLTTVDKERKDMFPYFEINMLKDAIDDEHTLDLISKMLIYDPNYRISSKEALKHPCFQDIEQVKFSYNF
L-lactate dehydrogenase (Plasmodium falciparum (isolate CDC / Honduras)), sequence (Q27743 whole entry, looked up): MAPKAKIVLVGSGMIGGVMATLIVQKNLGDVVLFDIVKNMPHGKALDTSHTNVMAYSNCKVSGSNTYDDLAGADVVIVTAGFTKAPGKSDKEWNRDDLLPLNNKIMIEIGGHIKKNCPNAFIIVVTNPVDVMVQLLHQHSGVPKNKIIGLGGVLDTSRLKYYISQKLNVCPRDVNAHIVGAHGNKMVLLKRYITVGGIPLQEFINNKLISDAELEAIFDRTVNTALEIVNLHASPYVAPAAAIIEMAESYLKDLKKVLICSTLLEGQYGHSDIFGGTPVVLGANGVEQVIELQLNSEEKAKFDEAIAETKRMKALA
Protein kinase 7 (PK7), Plasmodium falciparum 3D7 (PF3D7_0213400), sequence (Q7YTF7 1-343): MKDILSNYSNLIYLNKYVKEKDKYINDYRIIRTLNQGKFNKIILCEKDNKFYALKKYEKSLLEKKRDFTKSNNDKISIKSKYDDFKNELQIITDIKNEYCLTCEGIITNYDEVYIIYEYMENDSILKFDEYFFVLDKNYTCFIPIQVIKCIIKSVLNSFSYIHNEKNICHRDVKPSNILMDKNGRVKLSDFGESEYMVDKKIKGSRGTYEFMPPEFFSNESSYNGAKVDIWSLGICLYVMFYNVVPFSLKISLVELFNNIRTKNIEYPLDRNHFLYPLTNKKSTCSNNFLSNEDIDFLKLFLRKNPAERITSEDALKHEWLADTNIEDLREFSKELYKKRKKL

Usually inhibition stands for the change of the read-out against control, counted positive when it falls. Turning to `CC(C)c1sc(N2CCN(C)CC2)nc1C(=O)NCCc1cccc(Cl)c1`, the growth inhibition in experiment [1] is 15%; in experiment [4], 91% (active). Further, the inhibition in experiment [2] is 9%; in experiment [3], -1%. Besides, the result in experiment [5], in experiment [6], in experiment [7] and in experiment [8] was inactive.
With `CCN(CC)CCCN(C(=O)Nc1ccc(C#N)cc1)c1nc(-c2ccc(F)cc2)cs1`, the growth inhibition in experiment [1] was 68% (active); in experiment [4] it was 99% (active). Also, the results for the inhibition in experiment [2] and in experiment [3] were 36% and 0%, respectively. For the same compound, the outcome in experiment [5], in experiment [6], in experiment [7] and in experiment [8] was inactive.
For the compound `CCN(C(=O)CSc1cc(C)c2cc(C)cc(C)c2n1)C1CCS(=O)(=O)C1` (stereo not given), the growth inhibition is 82% (active) in experiment [1] and 97% (active) in experiment [4]. The inhibition is 5% in experiment [2] and -1% in experiment [3]. Moreover, the result in experiment [5], in experiment [6], in experiment [7] and in experiment [8] was inactive.
Turning to `CN1CCC(Oc2ccc(CN3CC[C@H](NC(=O)c4ccc(Cl)c(Cl)c4)C3)c3ccccc23)C1` (stereo not given in full), the growth inhibition was 82% (active) in experiment [1] and 100% (active) in experiment [4]. Also, the inhibition in experiment [2] was 52% (active); in experiment [3] it was 3%. The result in experiment [5], in experiment [6], in experiment [7] and in experiment [8] was inactive.
Turning to `O=C(/C=C/c1ccc(Cl)c(Cl)c1)NCCCCCN1CCCN(C(=O)Nc2cccc(C(F)(F)F)c2)CC1`, the growth inhibition in experiment [1] is -2%; in experiment [4], 96% (active). The inhibition in experiment [2] was 45%; in experiment [3], 1%. The result in experiment [5], in experiment [6], in experiment [7] and in experiment [8] was inactive.
Turning to `Cc1cc(N[C@@H](CC(C)C)C(=O)NCCc2ccccc2)nc(NCCc2cccs2)n1`, the growth inhibition in experiment [1] is 16%; in experiment [4], 89% (active). Further, the results for the inhibition in experiment [2] and in experiment [3] were 0% and -3%, respectively. Also, the result in experiment [5], in experiment [6], in experiment [7] and in experiment [8] was inactive.
For `Oc1ccccc1CNCC12CC3CC(CC(C3)C1)C2`, the growth inhibition in experiment [1] was 99% (active); in experiment [4], 98% (active). Further, the inhibition was -4% in experiment [2] and 5% in experiment [3]. The outcome in experiment [5], in experiment [6], in experiment [7] and in experiment [8] was inactive.
For `O=C(Cn1c(SCc2cccc(F)c2F)cc(=O)c2ccccc21)N(CCCn1ccnc1)Cc1ccc(-c2ccc(C(F)(F)F)cc2)cc1`, the growth inhibition in experiment [1] and in experiment [4] was 99% (active) in each case. Also, the results for the inhibition in experiment [2] and in experiment [3] were 21% and -5%, respectively. The result in experiment [5], in experiment [6], in experiment [7] and in experiment [8] was inactive.
As to `COc1c(Br)cc(Br)cc1-c1ccc(CN2CC3CCC2CC3)[nH]1`, the growth inhibition in experiment [1] is 100% (active); in experiment [4], 98% (active). Also, the inhibition in experiment [2] was 91% (active); in experiment [3], -3%. Moreover, the result in experiment [5], in experiment [6], in experiment [7] and in experiment [8] was inactive.
As to `Nc1cccc(CNCc2ccc(-c3ccc(-c4nc5ccc(F)cc5[nH]4)s3)cc2)c1`, the growth inhibition in experiment [1] was 93% (active); in experiment [4], 102% (active). Besides, the inhibition in experiment [2] was 12%; in experiment [3] it was 1%. In addition, the result in experiment [5], in experiment [6], in experiment [7] and in experiment [8] was inactive.
As for `CC1(C)N=C(N)N=C(N)N1OCCSCc1cc(Cl)sc1Cl`, the growth inhibition in experiment [1] was 72% (active); in experiment [4] it was 93% (active). Moreover, the inhibition in experiment [2] was 70% (active); in experiment [3], -2%. In addition, the result in experiment [5], in experiment [6], in experiment [7] and in experiment [8] was inactive.
Consider `CCCCCC(C)N=C(Nc1ccc(C#N)cc1O)Nc1cccc(Cl)c1Cl` (stereo not given), for which the values for the growth inhibition in experiment [1] and in experiment [4] were 98% (active) and 100% (active), respectively. The inhibition is 28% in experiment [2] and -5% in experiment [3]. The outcome in experiment [5], in experiment [6], in experiment [7] and in experiment [8] was inactive.
As to `O=C(CNc1ccncc1)c1c[nH]c2ccccc12`, the figures for the growth inhibition in experiment [1] and in experiment [4] were 62% (active) and 90% (active), respectively. The inhibition was 31% in experiment [2] and -3% in experiment [3]. The outcome in experiment [5], in experiment [6], in experiment [7] and in experiment [8] was inactive.
Turning to `COc1nc2c(CCN3CCC(NCc4ccc5c(c4)NC(=O)CO5)CC3)c(Cl)cnc2cc1F`, the results for the growth inhibition in experiment [1] and in experiment [4] were 21% and 99% (active), respectively. The inhibition in experiment [2] is 15%; in experiment [3] it was 6%. Moreover, the result in experiment [5], in experiment [6], in experiment [7] and in experiment [8] was inactive.
Take `C[C@H](O)[C@@](C)(CO)NCc1ccc2c3c(cccc13)-c1ccccc1-2`: the values for the growth inhibition in experiment [1] and in experiment [4] were 85% (active) and 95% (active), respectively. Also, the inhibition in experiment [2] is 81% (active); in experiment [3] it was -2%. For the same compound, the result in experiment [5], in experiment [6], in experiment [7] and in experiment [8] was inactive.
For the compound `Cc1nn(-c2ccccc2)nc1C(=O)NC1CCN(CCNC(=O)c2ccc(Cl)c(Cl)c2)CC1`, the growth inhibition was 5% in experiment [1] and 89% (active) in experiment [4]. The figures for the inhibition in experiment [2] and in experiment [3] were 15% and 0%, respectively. Also, the outcome in experiment [5], in experiment [6], in experiment [7] and in experiment [8] was inactive.
Take `CCn1ncc2c(N3CCCC3=O)cc(C(=O)N[C@@H](Cc3ccccc3)[C@H](O)CNC(C)(C)c3cccc(OC)c3)cc21`: the growth inhibition in experiment [1] was 97% (active); in experiment [4], 98% (active). Further, the inhibition in experiment [2] was 6%; in experiment [3], 0%. For the same compound, the outcome in experiment [5], in experiment [6], in experiment [7] and in experiment [8] was inactive.
With `Cc1[nH]cc(Br)c(=O)c1-c1ccc(Oc2ccc(OC(F)(F)F)cc2)cc1`, the growth inhibition was 92% (active) in experiment [1] and 96% (active) in experiment [4]. In addition, the inhibition in experiment [2] was 22%; in experiment [3], -2%. In addition, the result in experiment [5], in experiment [6], in experiment [7] and in experiment [8] was inactive.
As for `COc1ccc(Cc2c(N)nc3nc(N)nc(N)c3c2C)cc1`, the growth inhibition was 3% in experiment [1] and 94% (active) in experiment [4]. In addition, the inhibition in experiment [2] was 64% (active); in experiment [3] it was -8%. Also, the result in experiment [5], in experiment [6], in experiment [7] and in experiment [8] was inactive.
For `Cc1cc(C(=O)CN2C(=O)NC3(CCOc4ccccc43)C2=O)c(C)n1Cc1ccc(F)cc1` (stereo not given), the growth inhibition is 84% (active) in experiment [1] and 95% (active) in experiment [4]. Also, the inhibition is 1% in experiment [2] and 0% in experiment [3]. In addition, the outcome in experiment [5], in experiment [6], in experiment [7] and in experiment [8] was inactive.
